Laboratory results reported in the supplement of paper PMC3334620.
Over roughly 33,000 sequences, “E-score (-0.5 to 0.5)” has its median near -0.0014; the highest 2% begin near 0.25. The entries come from a sample that favours the highest values as a whole.

Target: T1, Cad1 (UniProt P24813)
T1 sequence: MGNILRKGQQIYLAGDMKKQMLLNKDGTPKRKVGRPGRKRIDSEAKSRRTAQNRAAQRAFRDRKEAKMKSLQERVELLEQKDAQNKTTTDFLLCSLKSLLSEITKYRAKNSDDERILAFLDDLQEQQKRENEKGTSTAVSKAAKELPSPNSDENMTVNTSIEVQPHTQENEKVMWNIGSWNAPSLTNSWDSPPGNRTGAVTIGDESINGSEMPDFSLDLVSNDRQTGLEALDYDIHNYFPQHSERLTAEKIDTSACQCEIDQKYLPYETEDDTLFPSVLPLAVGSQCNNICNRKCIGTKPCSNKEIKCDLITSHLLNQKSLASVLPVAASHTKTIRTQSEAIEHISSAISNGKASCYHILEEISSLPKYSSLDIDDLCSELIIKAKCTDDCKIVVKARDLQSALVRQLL
Experiment: PBM E-score (8-mer binding enrichment) (E-score (-0.5 to 0.5)); higher = stronger / more preferred TF binding
Conditions: protein concentration: 100 nM; construct: GST-full length
Experimental: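 Universal 'all 10-mer' protein binding microarrays (Agilent AMADID 015681) probed with GST-tagged S. cerevisiae TFs (full-length or DBD) made by in vitro transcription/translation (PURExpress), about 100-200 nM. Bound TF was detected with fluorescent anti-GST. Each ungapped 8-mer (which stands for itself and its reverse complement) is scored by the PBM enrichment score (E-score), a modified Wilcoxon-Mann-Whitney statistic from -0.5 to +0.5, computed with the Universal PBM Analysis Suite. Scale: above 0.35 generally sequence-specific binding.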

| Sequence | PBM E-score |
| --- | --- |
| TTCCGGAA | 0.316 |
| CACGCGAG | 0.239 |
| GTTAATTA | 0.23 |
| GTTATCAA | 0.129 |
| ACTCGAGT | 0.311 |
| CACAAATC | 0.126 |
| CGAACGCC | -0.0886 |
| CTAAGCTA | 0.135 |
| AAGCCGGC | 0.149 |
| TGTGGCAA | 0.0896 |
| CTCAGGCA | 0.034 |
| CACAAATA | 0.259 |
| GGAAGCGA | -0.0787 |
| CCTAATAG | -0.0644 |
| GTATTGCA | -0.0639 |
| GCCACAGC | -0.115 |
| TCATATGA | 0.321 |
| GCACAAAA | 0.18 |
| GGCGCTAA | -0.0255 |
| ATTATTCC | 0.131 |
| TCGCGCAA | 0.27 |
| ATACTTGC | 0.0566 |

| Sequence | PBM E-score |
| --- | --- |
| CGGCACAA | -0.103 |
| CAGCTGAG | 0.0708 |
| AAATTTGT | 0.277 |
| CAAACACG | 0.126 |
| CTTAATTC | 0.177 |
| AAAAGCGC | 0.0216 |
| AGCAATCA | 0.216 |
| TCAACGAA | 0.0907 |
| ACTAATTG | 0.197 |
| GTTCCGCA | 0.252 |
| ATGATGCA | 0.222 |
| CCTACCGC | -0.0896 |
| GAGTAACA | -0.00744 |
| GCACCTCA | 0.0626 |
| CACTAAAA | 0.19 |
| AGTGATTC | 0.11 |
| ATAGGCGC | 0.0733 |
| AGTCAAGA | 0.121 |
| ACGTAAGT | -0.102 |
| CTAGCTAC | -0.0695 |
| CTGACAAA | 0.444 |
| ATGCTTAC | 0.112 |

| Sequence | PBM E-score |
| --- | --- |
| CTATGATA | 0.0824 |
| ACTGGGAA | -0.0452 |
| AACGTAAT | 0.261 |
| GCAAATAC | 0.0468 |
| AGCATCCA | -0.168 |
| CAAACCGG | -0.0831 |
| CCACACGC | 0.131 |
| AATATAGT | 0.281 |
| ACTGCACT | 0.0895 |
| CAGACCCA | -0.175 |
| CAGCATAA | 0.169 |
| ACGGAGAC | 0.128 |
| CCTTACGA | 0.00401 |
| CTCGCGAC | 0.15 |
| ATCGATTA | 0.275 |
| AGCGTACG | 0.00701 |
| TGCACTAA | 0.32 |
| GTATTAAC | -0.0392 |
| GTCGGATA | 0.0779 |
| ATGCCCGA | -0.0531 |
| CCTGATGA | 0.0887 |
| GATAATTA | 0.297 |

| Sequence | PBM E-score |
| --- | --- |
| GTGACTCA | -0.0941 |
| ATACGTAT | 0.298 |
| AAGTCGAT | 0.0428 |
| GACTCTAA | -0.118 |
| CTTATAAA | 0.275 |
| AGTAATTC | 0.23 |
| AAATAAAG | -0.0232 |
| CTAATCGC | 0.0731 |
| CACTGGCG | -0.0107 |
| GAATAACA | 0.252 |
| ATAGCTAA | 0.0748 |
| GGACCACA | 0.137 |
| GCTATATA | 0.149 |
| CGACCATA | -0.0443 |
| CAACGAAA | 0.162 |
| GGCTAGCA | -0.135 |
| ACAAATCA | 0.279 |
| ATCGAACG | -0.0756 |
| CCCGTTCG | 0.016 |
| ACGGTACA | 0.0323 |
| GGTTGAGA | -0.224 |
| CCTAATCG | 0.168 |

| Sequence | PBM E-score |
| --- | --- |
| AATAAATA | 0.313 |
| CCAGTCTC | -0.286 |
| AAATTAGG | 0.13 |
| CATCCTCG | 0.0642 |
| ATATACTA | 0.259 |
| AGTAGCCA | -0.282 |
| CACTAGTA | 0.0511 |
| AGCTATCA | 0.118 |
| CTCACGTA | -0.0707 |
| ATAGGTGA | -0.0537 |
| CCTGTGCC | -0.136 |
| ATTGCTTA | 0.176 |
| ATTATAAG | 0.186 |
| CCCTAGGC | -0.079 |
| TCATGACA | 0.301 |
| CGCTATGA | 0.119 |
| AAATTTAT | 0.171 |
| GTACATAA | 0.0232 |
| ATATCAAT | 0.253 |
| GAATTAAA | -0.0332 |
| ATCCGGAA | 0.22 |
